# According to PubChem BioAssay AID720532 (National Center for Advancing Translational Sciences (NCATS), 2013):
# Values joined by “and” are separate entries in the source; they are usually repeats but may differ in a detail not shown here. Equal entries are not always repeated. In all, about 18,000 compounds went through this assay and about 1,200 (6.7%) were called active. Another 16% or so got no clear call; they are omitted. This is one part of a sample in which actives are shown more often than they occur. The call rests on the fitted dose curve; tested in HEK293 cells.
# Experiment: qHTS for Inhibitors of binding or entry into cells for Marburg Virus
# Conditions: Marburg virus pseudotype entry/binding inhibition, cell-based; series mostly up to 49.2 µM; activity change, negative = inhibition: at the top concentration
# On the % scale 0 is the no-effect control and ±100 the full control effect; potency means the concentration at half of the fitted maximal effect.
Compound,"activity change, negative = inhibition",Potency
Nc1ccc2c3c(cccc13)C(=O)NC2=O,17.5% (inactive),–
COC(=O)Nc1nc2ccc(Sc3ccccc3)cc2[nH]1,-40.1% [at 17.8 µM] (inactive),–
CC1C(=O)N(Cc2cn(Cc3ccco3)nn2)CCS(=O)(=O)N1Cc1ccc(-c2cccc(CO)c2)cc1 (centres undefined),-18.8% (inactive),–
CC(=O)C1=C(C)N(Cc2ccccc2)C(=O)NC1c1cccs1 (centres undefined),3.55% [at 8.59 µM] (inactive),–
CC[C@H](C)[C@@H](NC(=O)O[C@@H]1C(=O)c2cc(OC)ccc2O[C@H]1c1cccc(OC)c1)C(=O)OC,-4.78% (inactive),–
CC(C)(Cc1c[nH]c2ccc(Cl)cc12)NCCOc1ccccc1OCC1CC1,–,11.2 µM (active) and 8.91 µM (active)
CCN1C(=S)NC(c2cccc(C(F)(F)F)c2)C(C(=O)OC)=C1C (centres undefined),95.8% [at 8.59 µM] (inactive),–
CCOCCOC(=O)C(C)Oc1ccc(Oc2ncc(C(F)(F)F)cc2Cl)cc1 (centres undefined),0.308% (inactive),–
C=C/C1=C/Cc2ccccc2[C@H](C[N+](=O)[O-])C(C(=O)OC)(C(=O)OC)C1,-15.8% (inactive),–
C=CCCN(Cc1ccccc1)S(=O)(=O)c1ccccc1Br,-6.66% (inactive),–
O=C1OCCN1C(=O)[C@H]1[C@H](c2ccccc2)C(c2ccc(F)cc2)=NN1c1ccccc1,-2.52% (inactive),–
COc1ccc(Nc2ncnc3ccc(OC)cc23)cc1,15.2% (inactive),–
COc1ccccc1-c1ccnc(-n2ncc(C(=O)NCCc3ccncc3)c2C)n1,-19.5% (inactive),–
COc1cc2c(cc1OC)[C@@H]1O[C@](CCCCN3C(=O)c4ccccc4C3=O)(C2)Oc2c1c(=O)oc1ccc(F)cc21,2.42% [at 8.59 µM] (inactive),–
COc1ccc([C@]23Cc4ccccc4[C@H](O2)c2c(c4ccc(OC)cc4oc2=O)O3)cc1,-9.62% [at 8.59 µM] (inactive),–
CCCNC(=O)CC1OC(C2CCCCC2)Cc2ccccc21 (centres undefined),-26.1% [at 8.59 µM] (inactive),–
COCOc1cc(OC)ccc1C(=O)/C=C/c1ccc([N+](=O)[O-])cc1,3.69% (inactive),–
O=C(O)C[C@@H]1NC(=O)[C@H](Cc2ccccc2)NC1=O,2.12% (inactive),–
COc1ccc(C2CC(=O)Oc3ccc(C(C)(C)C)cc32)cc1 (centres undefined),4.9% (inactive),–
CSc1ccccc1N1CCN(CCCCCC(=O)NC2CCCc3ccccc32)CC1 (centres undefined),–,10 µM (active)
C=C(C)C(=O)c1ccc(F)cc1,11.7% (inactive),–
Cc1cc2c(nc1C)CCCCN2C[C@H](C)ON=C1[C@H]2CCn3c(=O)n(-c4ccccc4)c(=O)n3[C@@H]2[C@H](O)[C@@H]2O[C@H]12,26% [at 8.59 µM] (inactive),–
CC/C=C\C/C=C\C/C=C\C/C=C\C/C=C\C/C=C\CCC(=O)NC(C)C(=O)O (centres undefined),4.32% (inactive),–
CN1CCC(n2cnc(-c3ccc(F)cc3)c2-c2ccnc(N)n2)CC1,–,17.7 µM (active)
COc1ccc2[nH]cc(CCNc3nc(-c4cccc(NS(C)(=O)=O)c4)nc4ccccc34)c2c1,-18.6% (inactive),–

Compound,"activity change, negative = inhibition",Potency
Oc1ccc(-c2c(-c3ccccc3)nn3c(C(F)(F)F)cc(C(F)(F)F)nc23)cc1,2.41% (inactive),–
CN1CCCC1CCO[C@@](C)(c1ccccc1)c1ccc(Cl)cc1 (some centres undefined),–,10 µM (active)
CC[C@H]1C[C@H](C=CCC(C(=O)OC)C(=O)OC)OP(=O)(OC)O1 (some centres undefined),30.3% (inactive),–
CC(C)C(NS(=O)(=O)c1ccc(-c2ccc(Br)cc2)cc1)C(=O)O (centres undefined),8.03% (inactive),–
CCCCCCN1C[C@@H](O)[C@H](n2cc(C3CC3)nn2)C[C@H]1c1ccccc1,-14.4% (inactive),–
Cc1c(S(=O)(=O)O)oc2c1C(=O)C(=O)c1c-2ccc2c1CCCC2(C)C,1.1% (inactive),–
CCOC(=O)Cn1c(=O)sc2cccc(Cl)c21,17.7% (inactive),–
CC(C)(C)OC(=O)NCCCC1=CC2=CC(=O)C(C)(OC(=O)c3ccco3)C(=O)C2=CO1 (centres undefined),-1.5% (inactive),–
CCCCCCCC[C@@H](O)/C=C/C=C/C=C\[C@@H](O)CCCC(=O)O,0.476% (inactive),–
c1ccc(CCCCN2CCC(c3ccccc3)CC2)cc1,–,14.1 µM (active)
CCCC[C@]12Cc3cc(C#N)ccc3[C@H](O1)c1c(cc(-c3ccccc3)oc1=O)O2,9.58% [at 8.59 µM] (inactive),–
O=C(c1ccc(F)cc1)C1CCN(CCCCc2ccccc2)CC1,–,15.8 µM (active)
Cc1cccc(CN2CCN(C3CN(Cc4cn(Cc5ccccc5F)nn4)S(=O)(=O)C3)CC2)c1 (centres undefined),7.53% (inactive),–
CCOC(=O)CN1C(=O)N[C@@H](c2ccc(Br)cc2)C(C(C)=O)=C1C,-0.139% (inactive),–
Oc1c(Cl)cc(Cl)c(Cl)c1Cc1c(O)c(Cl)cc(Cl)c1Cl,–,15.8 µM (active)
CC[C@]1(O)C(=O)OCc2c1cc1n(c2=O)Cc2cc3ccccc3nc2-1,–,2.82 µM (active)
CCOC(=O)N1CCC(N2CCOc3ccc(CN4CCC(O)(c5cccnc5)CC4)cc3C2)CC1,-28.6% (inactive),–
COc1ccc(-c2c(C)cc3oc(=O)cc(-c4ccccc4)c3c2C)cc1F,0.588% (inactive),–
O=C1CCC[C@@H]2CC(N3CCCCC3)C[C@@H]3CCN1[C@H]23 (some centres undefined),-18.6% (inactive),–
FC(F)(F)c1ccc(-c2nn3ncccc3c2-c2ccnc(Nc3ccc4c(c3)OCCO4)n2)cc1,-23.2% (inactive),–
CCCN(CCc1ccccc1)C1CCc2c(O)cccc2C1 (centres undefined),–,35.5 µM (active)
CCCCC/C=C\C[C@H](O)/C=C/C=C/C=C/[C@@H](O)CCCC(=O)O,2.42% (inactive),–
O=S1(=O)CC(N2CCC(Cc3ccccc3)CC2)CN1Cc1ccccc1 (centres undefined),2.7% (inactive),–
CC(C)(C)OC(=O)N1CCC(C(=O)Nc2cccc(C(=O)NCCc3ccccc3)c2)CC1,inactive,–
CC(=O)OC[C@H]1O[C@@H](O[C@H]2[C@H](O)[C@@H](OC(=O)c3ccccc3C(=O)O)[C@H](O)O[C@@H]2COC(C)=O)[C@H](O)[C@@H](OC(=O)c2ccccc2C(=O)O)[C@@H]1O,–,3.55 µM (active)

Compound,"activity change, negative = inhibition",Potency
COC(=O)CC=C[C@@H](C)[C@H](NC(=O)OCC(Cl)(Cl)Cl)c1ccc2ccccc2c1,-17.9% [at 8.59 µM] (inactive),–
CC(C)(C)OC(=O)Nc1ccc(OCc2cn(CC(=O)c3ccc(O)cc3)nn2)cc1,17.5% (inactive),–
CN(Cc1ccccc1F)c1cc2c(c3c1ccn3C)C1CCC2O1 (centres undefined),19.5% (inactive),–
COC(=O)CC=C[C@@H](C)[C@H](NC(=O)OCC(Cl)(Cl)Cl)c1ccccc1,0.224% [at 8.59 µM] (inactive),–
COc1cccc(CC(=O)N2CCc3nc(COc4ccccc4)c4c(c3C2)CO[C@@H](C)C4)c1,-8.64% [at 8.59 µM] (inactive),–
C[C@@]12CC[C@H]3[C@@H](CC[C@]4(O)C[C@H](O)CC[C@@]34C=O)[C@]1(O)CC[C@@H]2C1=CC(=O)OC1,–,1 µM (active)
COc1ccc([C@]23Cc4cc(OC)c(OC)cc4[C@H](O2)c2c(cc(C)oc2=O)O3)cc1,8.88% [at 8.59 µM] (inactive),–
O=C1C=C(c2ccccc2)CCC1,inactive,–
CCOC(=O)C1C/C(=C\C(C)=O)c2cccc(C(F)(F)F)c2O1 (centres undefined),6.48% (inactive),–
CC(C)(C)Nc1oc(-c2ccccc2)nc1C=Cc1ccccc1,3.65% [at 8.59 µM] (inactive),–
FCOC(C(F)(F)F)C(F)(F)F,22.4% (inactive),–
COCCNc1ncnc2ccc(-c3ccccc3CN(C)C)cc12,-4.66% (inactive),–
CO/N=C(/C(=O)N[C@@H]1C(=O)N2C(C(=O)O)=C(Cn3nnc(C)n3)CS[C@H]12)c1csc(N)n1,13% (inactive),–
CC(=O)[O][Sn]([c]1ccccc1)([c]1ccccc1)[c]1ccccc1,–,1 µM (active)
COc1ccc(-c2nc3c(c4c2C[C@H](c2ccccc2)OC4)CN(C(=O)c2cccnc2)CC3)c(C)c1,29.8% [at 8.59 µM] (inactive),–
Brc1ccc(C2=NCCC(c3ccccc3)O2)cc1 (centres undefined),8% (inactive),–
C[C@@H]1C[C@H]2CC[C@H](O2)[C@H](C)C(=O)O[C@@H](C)C[C@@H]2CC[C@@H](O2)[C@@H](C)C(=O)O[C@H](C)C[C@H]2CC[C@H](O2)[C@H](C)C(=O)O[C@@H](C)C[C@@H]2CC[C@@H](O2)[C@@H](C)C(=O)O1,–,0.631 µM (active)
Cc1cc2oc(=O)cc(CN(C)Cc3ccccc3)c2cc1Cl,32.3% (inactive),–
CCN(CCNC(=O)[C@H]1C=C(OC)C(=O)C[C@@H]2c3ccccc3C[C@]12C)C(C)=O,0.4% [at 8.59 µM] (inactive),–
CCCCCC(=O)N1C[C@@H](O)[C@H](n2cc(C3CC3)nn2)C[C@H]1c1ccc(OC)cc1,-17.1% (inactive),–
COc1ccc2[nH]cc(CCNc3ncnc4ccc(-c5ccccc5CN(C)C)cc34)c2c1,–,10 µM (active)
CC[C@H]1CN2CCc3cc(OC)c(OC)cc3[C@@H]2C[C@@H]1C[C@H]1NCCc2cc(OC)c(OC)cc21,–,0.398 µM (active)
COC12CC[C@@]3(C[C@@H]1C(C)(O)C(C)(C)C)[C@H]1Cc4ccc(O)c5c4[C@@]3(CCN1CC1CC1)[C@H]2O5 (some centres undefined),–,15.8 µM (active)
Cc1ccccc1Nc1oc(-c2ccccc2)nc1C(C)(C)C,-15% [at 8.59 µM] (inactive),–
